Data taken from PubChem BioAssay AID602438 (Sanford-Burnham Center for Chemical Genomics, 2012).
In all, about 360,000 compounds went through this assay and about 3,100 (0.86%) were called active.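 The calls were made as follows: active = inhibition or corrected inhibition above about 18%, plus a signal ratio from 0.5 to 1.5 (limit read from the data, passing the limit was not always enough); inactive = the rest.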 Only a selection was taken, and actives are over-represented in it overall.

Molecular target: Neuropilin-1 (Homo sapiens) (UniProt O14786)
Test: modulators of CendR peptide binding to NRP-1, primary screen, biochemical, fluorescence polarization, uHTS (AID 602438)
Conditions: FAM-RPARPAR peptide binding to NRP-1, fluorescence polarization; at 25 µM; stronger effect = higher value

Neuropilin-1 (Homo sapiens), sequence (O14786 whole entry, looked up): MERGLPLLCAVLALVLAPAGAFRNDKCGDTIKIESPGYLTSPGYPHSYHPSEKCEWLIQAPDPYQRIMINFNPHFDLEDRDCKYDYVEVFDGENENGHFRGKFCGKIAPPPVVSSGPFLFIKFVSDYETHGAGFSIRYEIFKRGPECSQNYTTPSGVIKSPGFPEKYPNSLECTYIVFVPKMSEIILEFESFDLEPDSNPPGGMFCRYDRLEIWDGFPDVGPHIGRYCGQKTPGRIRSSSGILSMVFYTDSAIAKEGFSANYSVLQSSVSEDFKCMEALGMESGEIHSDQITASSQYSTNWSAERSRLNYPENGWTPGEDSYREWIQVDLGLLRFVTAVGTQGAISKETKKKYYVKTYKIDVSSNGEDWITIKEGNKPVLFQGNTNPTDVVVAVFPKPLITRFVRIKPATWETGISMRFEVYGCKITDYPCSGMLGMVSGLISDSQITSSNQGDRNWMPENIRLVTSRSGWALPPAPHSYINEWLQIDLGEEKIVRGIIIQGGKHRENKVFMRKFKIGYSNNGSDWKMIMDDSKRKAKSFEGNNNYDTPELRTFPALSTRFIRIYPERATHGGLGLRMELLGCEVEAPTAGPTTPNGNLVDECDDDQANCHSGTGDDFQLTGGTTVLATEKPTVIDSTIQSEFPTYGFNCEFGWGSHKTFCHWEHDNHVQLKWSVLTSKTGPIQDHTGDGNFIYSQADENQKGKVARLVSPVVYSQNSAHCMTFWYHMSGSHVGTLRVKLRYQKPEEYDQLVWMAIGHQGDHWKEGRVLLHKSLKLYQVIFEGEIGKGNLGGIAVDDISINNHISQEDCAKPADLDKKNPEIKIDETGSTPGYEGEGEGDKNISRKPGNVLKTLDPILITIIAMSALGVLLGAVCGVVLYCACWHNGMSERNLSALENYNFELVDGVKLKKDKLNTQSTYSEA

inhibition, inactive:
O=S(=O)(c1ccc(Br)cc1)c1nc(-c2ccccc2)oc1N1CCOCC1 0.9%, OC(CNC1CCCC1)COc1ccc(F)cc1 (stereo not given) -0.8%, CNC(=O)N1c2ccccc2C=Cc2ccccc21 2.6%, CC(C)(C)c1cc(=O)n2c(nc3ccccc32)[nH]1 3.4%, CCOCc1nnc(NC(=O)CSc2ccc(C)cc2)s1 -1%, O=C(NCCCCO)C(F)(F)C(F)(F)C(F)(F)C(=O)NCCCCO 11.3%, CN(C)/C(=N\OC(=O)c1ccccc1)c1nonc1N 2%, CC1Cc2ccccc2N1CC(=O)Nc1ccc(S(N)(=O)=O)cc1 (stereo not given) 3.7%, COC(=O)CCCC1=CC2=C(c3ccccc3)C(=O)C(C)(OC(=O)C3CCCC3)C(=O)C2=CN1c1ccc(OC)cc1 (stereo not given) -6.8%, CCC(=O)c1cn(CCOc2ccccc2OC)c2ccccc12 -7%, Clc1ccc(Cc2nnc(-c3cccs3)o2)cc1 -15.6%, CC(=O)N1CC2(C)CN(C(C)=O)CC(C)(C1)C2=O 11.7%, CC1(C(=O)NS(=O)(=O)c2ccccc2Cl)CCN1C(=O)c1cccc(F)c1 (stereo not given) 6.5%, Cc1n[nH]c(C)c1S(=O)(=O)N1CCCC(C(=O)NCC2COc3ccccc3O2)C1 (stereo not given) 6.3%, CN1CCCc2cc(C#N)c(=O)[nH]c21 4.8%, COc1ccc(Cl)cc1S(=O)(=O)N1CCC(O)(c2ccc(Cl)cc2)CC1 3%, Cc1cc(C)c(CN2CCN(C(=O)Cn3ccc(NC(=O)OCc4ccccc4)nc3=O)CC2)c(C)c1 3.3%, COc1ccccc1C(=O)COC(=O)CSCC(=O)Nc1cc(C)on1 -0.2%, O=C(NC1CCCC1)C(NS(=O)(=O)c1ccc(Br)s1)c1ccccc1 (stereo not given) -3%, O=C(C[C@H]1CC[C@H]2[C@@H](COC[C@H](O)CN2C(=O)c2ccccn2)O1)N1CCN(c2ccccc2)CC1 2.2%, COCCn1c(SCc2nc3cc(OC)c(OC)cc3c(=O)[nH]2)nnc1-c1ccncc1 14.6%, CC1C(=O)N(Cc2ccccc2)c2ccccc2N1C(=O)c1ccccc1 (stereo not given) 1.5%, O=C(/C=C/Nc1ccccc1)c1cnc(-c2ccccc2)s1 5.7%, C[C@H]1CC[C@]2(O[C@@H](CCO)C[C@@H](O)[C@@H]2O)O1 13.5%, C[C@@H]1CC[C@]2(O[C@@H](CCO)C[C@H](O)[C@H]2O)O1 -18.9%, Cc1ccc(CC2CC(=O)N(c3ccc4c(c3)OCCO4)C2=O)cc1 (stereo not given) 4.8%, O=[N+]([O-])/C=C/c1ccc2c(ccn2Cc2ccccc2)c1 -5.7%, COC(=O)CCCC1=CC2=CC(=O)C(C)(OC(=O)c3cccs3)C(=O)C2=CN1c1cccc(C#N)c1 (stereo not given) -18.7%, CCOC(=O)C1CCN(C(=O)c2ccccc2N(C)S(=O)(=O)c2ccccc2)CC1 7.6%, CCN1C(=S)N[C@@H](CCc2ccccc2)[C@H](C(=O)OC)[C@H]1C 10.2%, O=C(Nc1ccc(Cl)cc1)Nc1ccc(Oc2cccnc2)nc1 3.4%, CCOC(=O)c1cnn(Cc2ccccc2Cl)c1N -3.4%, COc1ccc(NC(=O)c2ccccc2CC[N+](=O)[O-])cc1 5.3%, Cc1cccc(C)c1NC(=O)COC(=O)c1ccccc1O 6.8%, CCOc1ccc(NC(=O)COc2ccc(C(=O)NC3CCCc4ccccc43)cc2OC)cc1 (stereo not given) -6.4%, Cc1ccc(NC2CCCN(C(=O)CCc3cn[nH]c3)C2)cc1C (stereo not given) 5.4%, CC1COc2ccccc2N1S(=O)(=O)c1ccccc1 (stereo not given) 8.8%, Nc1cccc(OCCCCCOc2cccc(N)c2)c1 7%, CCCc1cc(=O)oc2c(C)c(OCC(=O)NCc3ccccn3)ccc12 -1%, N/C(=N\OC(=O)Cc1ccc([N+](=O)[O-])cc1)c1ccccn1 -0.7%, CCOc1ccc(-n2c(SC(C)C(=O)OC)nc3c(c2=O)SCC3)cc1 (stereo not given) -5.4%, CC(=O)NC(Cc1ccc(F)cc1)C(=O)O (stereo not given) -13.6%, CC1(C)CN(c2ccc(-c3ccnc4ncnn34)cc2)C1=O 9.3%, Cc1cccc(C)c1NC(=O)C(c1ccc(C(F)(F)F)cc1)n1c(=O)c(-c2ccco2)nc2ccccc21 (stereo not given) -67%, CC(C)OC(=O)c1cc(NC(=O)C2C3CCC(O3)C2C(=O)O)cc(C(=O)OC(C)C)c1 (stereo not given) -0.2%, CCN(CC(=O)Nc1cc(Cl)ccc1C)C(=O)Cn1c(=O)cnc2ccccc21 9%, CCc1nonc1NC(=O)c1oc2ccc(Cl)cc2c1C 13.2%, COc1ccc2oc(N)c(C=O)c(=O)c2c1 13.3%, COc1ccc(C2CC(c3cccs3)=NN2C(=O)CSc2nnc(N)s2)cc1OC (stereo not given) 0.7%, CCOC(=O)C1=CC[C@@H](c2ccncc2)N(S(=O)(=O)c2ccc(C)cc2)C1 13.9%, Cc1cc(=O)oc2c(C)c(OC(C)C(=O)NC3CCN(Cc4ccccc4)CC3)ccc12 (stereo not given) 12.6%, O=C(c1ccc(N2CCCC2=O)cc1)N1CCN(c2ccc(C(F)(F)F)cc2[N+](=O)[O-])CC1 -0.8%, Cc1cc(N=CC2=C(O)CCCC2=O)no1 10.1%, CCOCCC(=O)Nc1ccc2c(c1)c(=O)n(C)n2-c1ccc2ccccc2c1 -1.8%, Cc1nc2c(-c3ccc(F)cc3)c(C)nn2c(C)c1CCC(=O)N1CCN(c2ccccn2)CC1 -14.2%, CCN(Cc1ccccc1)S(=O)(=O)c1cc(C(=O)O)ccc1OC 13.4%, CCN(CCCCOC(=O)c1ccc(OC)c(OC)c1)C(C)Cc1ccc(OC)cc1 (stereo not given) -0.7%, COC(=O)c1onc(-c2c(OC)cc(OC)cc2OC)c1C(=O)OC 2.6%, COc1cc(C2C(C(=O)c3sc(C)nc3C)=C(O)C(=O)N2CCN(C)C)cc(OC)c1OC (stereo not given) 0.6%, O=C(O)c1ccc(NC(=O)c2ccc(COc3ccc(Cl)cc3)o2)cc1 -6.7%, COc1ccc(-c2ccc3nnc(SCC(=O)Nc4ccc(NC(C)=O)cc4)n3n2)cc1 -19%, O=C(O)C1CCCN(CCC=C(c2ccccc2)c2ccccc2)C1 (stereo not given) 1.9%, N#Cc1ccc(C(=O)Nc2nc(-c3cccs3)c(C(=O)C(F)(F)F)s2)cc1 2.3%, COC(=O)C1CCN(C(=O)c2ccc3oc(Cc4ccc(Cl)cc4)nc3c2)CC1 8.2%, CCNC(=S)N(CCc1c(C)[nH]c2ccc(C)cc12)Cc1ccco1 -23.4%, O=C(NCc1ccc2c(c1)OCO2)C1CCCN(S(=O)(=O)c2cccs2)C1 (stereo not given) -10.1%, O=C(Cn1ncc2c3ccccc3n(Cc3ccccc3)c2c1=O)NCCCN1CCOCC1 8.8%, CCc1nc(SCC(=O)Nc2ccccc2OC)n[nH]1 4.2%, CCc1[nH]nc(C(=O)N2CCCC(CNS(=O)(=O)c3cccs3)C2)c1C (stereo not given) 3.8%, CC1CCCCN1CCCNC(=O)Cn1ncc2c([nH]c3ccccc32)c1=O (stereo not given) 6.7%, N#CC(C(N)=O)=C1CCC2(CC1)OCCCCO2 -11%, COc1ccc(Cl)cc1-c1cc(C(=O)Nc2cc(OC)c(OC)c(OC)c2)[nH]n1 5.6%, O=C(NCc1ccco1)c1ccc(NS(=O)(=O)c2cccc([N+](=O)[O-])c2)cc1 6.8%

inhibition, active:
Cc1cc(C)c(C(=O)CSc2nc(C)cc(=O)[nH]2)c(C)c1 26.7%, COc1cc(Br)c(-c2sc(Nc3ccccc3)n[n+]2-c2ccccc2)cc1OC 23.7%, CCN(CC(=O)Nc1c(F)cccc1F)C(=O)c1ccc(-c2ccc(C(C)=O)cc2)o1 45.1%, COc1ccccc1OCCC(=O)OCC(=O)NCc1ccccc1 31.3%, CC(C)(C)S(=O)(=O)c1ccccc1-c1noc(-c2ccccc2)c1C(N)=O 42.7%, OCC[C@H]1C[C@H](O)[C@@H](O)[C@]2(CCCCO2)O1 28.3%, Cc1cc(CNC(=O)C2CCC(=O)N(CCc3ccc(Cl)cc3)C2)no1 (stereo not given) 28.7%, CCOC(=O)C1=CC[C@@H](c2ccccc2)N(S(=O)(=O)c2ccc(C)cc2)[C@H]1c1cccc(OC)c1 26%, COc1ccc(S(=O)(=O)/N=C2\C=C(NS(=O)(=O)c3ccccc3)C(=O)c3ccccc32)cc1 41.6%, Cc1ccc(CN(CC(=O)NC2CCCCC2)C(=O)c2csnn2)cc1 24.5%, Cc1ccc(N(C(=O)c2ccc(CN3CCOCC3)o2)C(C(=O)NCCC(C)C)c2cccs2)c(C)c1 (stereo not given) 26.1%, O=C(Cc1ccccc1Cl)N1CCOCC1 45.9%, CCOC(=O)C1(O)CC(C)=NN1C(=O)c1cccc(Br)c1 (stereo not given) 26.7%, CCOC(=O)N1CCN(C(=O)c2nn(-c3ccc(C)cc3)c(=O)c3c2c2ccccc2n3C)CC1 17.7%, CCc1cc2c(=O)c(-c3ccon3)c(N)oc2cc1OC 36.1%, COc1ccc(S(=O)(=O)NC(C)C(=O)NCc2ccncc2)cc1Cl (stereo not given) 22.5%, COc1cccc2c(O)cc(=O)n(C)c12 19.9%
